PubChem BioAssay (EPA / NIEHS)
Active and inactive are the calls of the source. The calls were made as follows: active = hit-call score of the fitted dose curve at least 0.9, where 1 is the maximum; inactive = score below 0.9.

The compounds below were run on CYP3A5 (gene 1577) (assay: LTEA_HepaRG_CYP3A5: Life Technologies and Expression Analysis (LTEA) Assay for CYP3A5 using HepaRG (AID 2283493)). Details: mRNA level, 48 h; actives raise or lower the signal.
Procedure: LTEA_HepaRG is a cell based, multiplexed-readout assay that uses HepaRG, a human liver cell line, with measurements taken at 48 hours after chemical dosing on a 96-well plate.LTEA_HepaRG_CYP3A5 is one of 102 assay component(s) measured in the LTEA HepaRG cell culture assay. It is a marker of NR mediated metabolism.Data from the assay component LTEA_HepaRG_CYP3A5 was analyzed into 1 endpoint. This assay endpoint, LTEA_HepaRG_CYP3A5, was analyzed with bidirectional fitting relative to DMSO as the negative control and baseline of activity. Using a type of inducible reporter, measures of mRNA induction for gain or loss-of-signal activity can be used to understand regulation of transcription factor activity. To generalize the intended target to other relatable targets, this assay endpoint is annotated to the cyp intended target family, where the subfamily is xenobiotic metabolism.
A total of 1060 chemcials from the ToxCast library were tested in eight-point concentration-response experiments. Cell culture and cytotoxicity assays were conducted at Thermo Fisher Scientific's Custom Services facility (Madison, WI). A single lot of human HepaRG cells (Thermo Fisher Scientific, Frederick, MD) was used for the cell culture experiments. 96-well format collagen type I coated plates of human HepaRG cells were prepared using established methods. Briefly, cryopreserved HepaRG cells were thawed, plated at a density of approximately 100,000 cells/well in HepaRG Thaw, Plate, and General Purpose media (HPRG770, Thermo Fisher Scientific), and incubated for 48 hours. 0.5% DMSO was selected as vehicle control to balance the requisite need of DMSO in HepaRG cultures to maintain differentiation (for example, baseline metabolism, proportions of hepatocytes vs. cholangiocytes), while enabling further hepatic receptor pathway activation (for example, PXR and CAR) in response to chemical exposure. 48 hours after plating, the culture medium was replaced with HepaRG Serum-Free Incudtion Media. Cells were exposed to each test chemical in duplicate and maintained in CO2 incubators for another 48 hours. Chemical plates were thawed to room temperature and 200x concentrations of treatment groups were prepared. 8-point conentration-reponse curves were made with the highest exposure at 100 uM, followed by half-log dilutions, all in 0.5% DMSO. Each test plate contained variouse controls, induction positive controls (1mM phenobarbital), cytotoxicity positive controls ([…] aflatoxin B1), vehicle controls (0.5% DMSO), and total lysis controls (0.5% DMSO). Cell morphology images were taken using an Essen IncuCyte FLR automated microscope, with six 96-well plates imaged in about 24 minutes. Images were captured and exported and JPEG files. Spent culture media was transfered to black-well plates for the LDH assay, and remaining media was sorted at -80 C for later use. Cells were treated with RLT buffer and frozen until shipped for gene expression analysis. Total RNA was isolated from the cell suspension in 75 uL of Buffer RLT (Qiagen, Germantown, MD 20874) by Quintiles/Expression Analysis (Durham, NC) using a custom isolation procedure. Total RNA from each plate well was transferred to a preamplification plate. Fluidigm's 96.96 Dynamic ArrayTM (Fluidigm, Amsterdam, the Netherlands) technology was used for gene expression analyses by quantitative reverse transcription polymerase chain reaction (qRT-PCR, performed by Quintiles/Expression Analysis, Durham, NC)89. Standard TaqManTM Assays (Applied Biosystems/ThermoFisher Scientific, Foster City, CA) were used to assess the expression of 93 genes selected based on their selectivity and sensitivity to important hepatic receptors known to be modulated by environmental chemicals; importance in human hepatocyte functionality; and hepatotoxicity. […]
For `O=NO`, the outcome was “inactive”. In the case of `S=c1[nH]c2ccccc2s1`, the outcome is reported as “inactive”. With `CO[C@@H]1COCC[C@@H]1N[C@@H]1CC[C@@](C(=O)N2CCc3ncc(C(F)(F)F)cc3C2)(C(C)C)C1` the outcome was “inactive”. `O=C(O)c1[nH]n(-c2ccc(S(=O)(=O)O)cc2)c(=O)c1N=Nc1ccc(S(=O)(=O)O)cc1` was tested, and the outcome was “inactive”. With `CC1=C(C)S(=O)(=O)CCS1(=O)=O` the outcome was “inactive”. In the case of `CCc1cc(C2=C(C(=O)O)N(c3ccccc3C(F)(F)F)S(=O)(=O)c3ccccc32)cc2c1OCO2`, the outcome is reported as “inactive”. In the case of `c1ccc2occc2c1`, the outcome is reported as “inactive”. With `COc1ccc(OC(F)(F)F)cc1CN[C@H]1CCCN[C@H]1c1ccccc1` the AC50 was 78.5 µM (active). `CN(C)C(=O)NC1(c2ccccc2)CCN(CCC[C@]2(c3ccc(Cl)c(Cl)c3)CCCN(C(=O)c3ccccc3)C2)CC1` was tested, and the outcome was “inactive”. For `C=CCCCCCCCCCCCC`, the outcome was “inactive”. In the case of `CCCCCCCCCCCCCCOS(=O)(=O)O`, the outcome is reported as “inactive”. In the case of `CC1(C)C(=O)NC(=O)N1CO`, the outcome is reported as “inactive”. For `O=C(O)CN(CC(=O)O)CC(=O)O`, the outcome was “inactive”. For `CC(C)NCC(O)c1ccc(O)c(O)c1` (stereo not given), the AC50 was 0.153 µM (active). With `CC(C)OC(=O)C(C)(C)Oc1ccc(C(=O)c2ccc(Cl)cc2)cc1` the outcome was “inactive”. With `CC(=O)OC1CC(C)OC(C)O1` (stereo not given) the outcome was “inactive”. For `CC(C)c1cccc(C(C)C)c1NC(=O)NS(=O)(=O)c1cc(C(C)(C)O)co1`, the outcome was “inactive”. In the case of `Cc1occc(=O)c1O`, the outcome is reported as “inactive”. For `CSc1ccc(Oc2ccc(S(N)(=O)=O)cc2CN(C)C)cc1C`, the outcome was “inactive”. For `Oc1ccc(O)cc1`, the outcome was “inactive”. In the case of `O=[Si]=O`, the outcome is reported as “inactive”. `CCCCCCCCCC[N+](C)(C)[O-]` was tested, and the outcome was “inactive”. With `Cc1ccc(-c2cc(C(F)(F)F)nn2-c2ccc(S(N)(=O)=O)cc2)cc1` the AC50 was 82 µM (active). For `CN(C)CCCN1c2ccccc2Sc2ccc(Cl)cc21`, the AC50 was 83.7 µM (active). For `O=Cc1ccccc1C=O`, the outcome was “inactive”. In the case of `N[C@@H](Cc1c[nH]c2ccccc12)C(=O)O`, the outcome is reported as “inactive”. `CCCCCCC(C=O)=Cc1ccccc1` was tested, and the outcome was “inactive”. `OCC(O)CO` was tested, and the outcome was “inactive”. For `Cc1ccc(C(C)(C)C)c(O)c1`, the outcome was “inactive”. With `CCCCOC(=O)CCCCC(=O)OCCCC` the outcome was “inactive”. For `CC(C)(C)c1ccccc1`, the outcome was “inactive”. In the case of `CN(C)C(=O)NC1(c2ccccc2)CCN(CC[C@@]2(c3ccc(F)c(F)c3)CN(C(=O)c3ccccc3)CCO2)CC1`, the outcome is reported as “inactive”. For `Cc1c(C)c2c(c(C)c1O)CCC(C)(COc1ccc(CC3SC(=O)NC3=O)cc1)O2` (stereo not given), the AC50 was 15.8 µM (active). `Cc1cc(SC2=C(O)C[C@@](CCc3ccc(N)cc3)(C(C)C)OC2=O)c(C(C)(C)C)cc1CO` was tested, and the outcome was “inactive”. In the case of `Oc1ccccc1O`, the outcome is reported as “inactive”. For `COc1ccc(C(=O)Nc2nc3ccccc3c(NCc3ccccc3)c2C#N)cc1`, the AC50 was 2.67 µM (active). For `O=C(O)CC(O)(CC(=O)O)C(=O)O`, the outcome was “inactive”. With `C/C=C/C=C/C(=O)O` the outcome was “inactive”. `O=C1c2c(O)cccc2Cc2cccc(O)c21` was tested, and the outcome was “inactive”. `OCC(CO)n1cnc(-c2ccc(F)cc2)c1-c1ccnc(Oc2ccccc2)n1` was tested, and the outcome was “inactive”.
